These results are taken from PubChem BioAssay (NCI).

Where “and” joins values, the source holds several entries; their conditions need not be identical. Identical values can stand only once. This is part of a sample that, as a whole, favours compounds with a hit. Of some 83,000 tested, about 20% had one in any assay.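 Activity criterion: percent growth below 10, measured after cells in 96-well plates were exposed to a single compound concentration for 48 hours.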 Calls of active or inactive are those of the source.

Some test systems named below: SR leukemia; RPMI-8226 leukemia; OVCAR-8 ovarian; OVCAR-5 ovarian; OVCAR-4 ovarian; SK-OV-3 ovarian; IGROV1 ovarian; OVCAR-3 ovarian; HS 578T breast; NCI/ADR-RES ovarian.
Assay in all cases: NCI-60 one-dose screen, 48 h (100 = growth as untreated, 0 = no growth, -100 = all killed)
Common to all, as to conditions: 10 µM unless noted

For `O=C(Nc1ccc(F)cc1)c1cc2cc(Nc3nc(-c4ccccc4)nc4ccccc34)ccc2oc1=O`, the growth in the assay on SR leukemia was 86.6% (inactive); in the assay on RPMI-8226 leukemia, 97.9% (inactive); in the assay with OVCAR-8 ovarian it was 100% (inactive); in the assay on OVCAR-5 ovarian it was 106% (inactive); in the assay on OVCAR-4 ovarian, 111% (inactive); with SK-OV-3 ovarian, 98.2% (inactive). Moreover, the growth in the assay on IGROV1 ovarian was 101% (inactive); with OVCAR-3 ovarian it was 105% (inactive); with HS 578T breast it was 103% (inactive); in the assay with NCI/ADR-RES ovarian, 95.5% (inactive).

Regarding `CC[C@@H]1NC(=O)[C@H]([C@H](O)[C@H](C)C/C=C/c2ccc(CN3C(=O)C(C)=C(C)C3=O)cc2)N(C)C(=O)[C@H](C(C)C)N(C)C(=O)[C@H](CC(C)C)N(C)C(=O)[C@H](CC(C)C)N(C)C(=O)[C@@H](C)NC(=O)[C@H](C)NC(=O)[C@H](CC(C)C)N(C)C(=O)[C@H](C(C)C)NC(=O)[C@H](CC(C)C)N(C)C(=O)CN(C)C1=O`, the growth in the assay on SR leukemia is 46.9% (inactive); with RPMI-8226 leukemia, 53.3% (inactive); in the assay on OVCAR-8 ovarian, 78.5% (inactive); in the assay with OVCAR-5 ovarian, 75.9% (inactive); in the assay with OVCAR-4 ovarian, 74.4% (inactive); in the assay with SK-OV-3 ovarian it was 83.4% (inactive). The growth was 68.6% (inactive) in the assay on IGROV1 ovarian, 76.7% (inactive) in the assay on OVCAR-3 ovarian, 83.9% (inactive) in the assay on HS 578T breast and 76.5% (inactive) with NCI/ADR-RES ovarian.

Consider `O=[N+]([O-])c1ccc(S(=O)Cc2ccccc2)c([N+](=O)[O-])c1` (stereo not given), for which the growth in the assay on SR leukemia is 1.64% (active) and -8.84% (active); with RPMI-8226 leukemia, 72.8% (inactive) and 27.5% (inactive); in the assay on OVCAR-8 ovarian, 45.8% (inactive) and 94.9% (inactive); in the assay with OVCAR-5 ovarian it was 82.4% (inactive) and 93.3% (inactive); in the assay with OVCAR-4 ovarian, 59.7% (inactive) and 1.6% (active); in the assay on SK-OV-3 ovarian, 104% (inactive) and 109% (inactive). In addition, the growth was 89.9% (inactive) and 106% (inactive) with IGROV1 ovarian; 13.9% (inactive) and -74.6% (active) with OVCAR-3 ovarian; 118% (inactive) and 95.2% (inactive) with HS 578T breast; 90.9% (inactive) and 90.6% (inactive) in the assay on NCI/ADR-RES ovarian.

Regarding `N#Cc1ccccc1-c1ccc(Cn2c(-c3cscn3)nc3c(Cl)cccc32)cc1`, the growth is 55.2% (inactive) in the assay with SR leukemia; 48.3% (inactive) with RPMI-8226 leukemia; 78.2% (inactive) in the assay on OVCAR-8 ovarian; 86.8% (inactive) in the assay on OVCAR-5 ovarian; 62% (inactive) with OVCAR-4 ovarian; 82.6% (inactive) with SK-OV-3 ovarian. Also, the growth in the assay on IGROV1 ovarian was 89.1% (inactive); in the assay with OVCAR-3 ovarian, 63.3% (inactive); in the assay with HS 578T breast, 85.5% (inactive); in the assay on NCI/ADR-RES ovarian, 73.3% (inactive).

As for `C/C(=C(\c1ccc(OCCN2CCOCC2)cc1)c1ccc(OC(=O)C2CCCCC2)cc1)c1ccc(Cl)cc1`, the growth is 94.2% (inactive) with SR leukemia; 44.8% (inactive) in the assay on RPMI-8226 leukemia; 101% (inactive) in the assay with OVCAR-8 ovarian; 95.6% (inactive) in the assay on OVCAR-5 ovarian; 111% (inactive) in the assay on OVCAR-4 ovarian; 96.6% (inactive) in the assay on SK-OV-3 ovarian. Further, the growth in the assay on IGROV1 ovarian is 103% (inactive); in the assay on OVCAR-3 ovarian, 97% (inactive); in the assay with HS 578T breast, 97.9% (inactive); in the assay on NCI/ADR-RES ovarian it was 98% (inactive).

Take `COc1ccc(Nc2ncnc3ccc(-c4cncc(NS(C)(=O)=O)c4)cc23)cc1Cl`: the growth with SR leukemia was 11.2% (inactive); in the assay with RPMI-8226 leukemia, 24.9% (inactive); in the assay on OVCAR-8 ovarian, 46.2% (inactive); with OVCAR-5 ovarian it was 45.1% (inactive); in the assay with OVCAR-4 ovarian it was 57.5% (inactive); with SK-OV-3 ovarian, 21.6% (inactive). In addition, the growth is 3.39% (active) in the assay with IGROV1 ovarian, 15.2% (inactive) with OVCAR-3 ovarian, -3.14% (active) with HS 578T breast and 86% (inactive) in the assay on NCI/ADR-RES ovarian.

Consider `Cc1cc(N2CCCCC2)nc(NCc2cc(Nc3ccnc4cc(Cl)ccc34)ccc2F)n1`, for which the growth in the assay with SR leukemia was -21.3% (active); in the assay on RPMI-8226 leukemia, -38.9% (active); with OVCAR-8 ovarian, -15% (active); with OVCAR-5 ovarian, -42.1% (active); with OVCAR-4 ovarian, -4.79% (active); with SK-OV-3 ovarian it was 72.6% (inactive). The growth was 10.2% (inactive) in the assay with IGROV1 ovarian, -79.5% (active) in the assay on OVCAR-3 ovarian, 14.9% (inactive) with HS 578T breast and 6.86% (active) in the assay with NCI/ADR-RES ovarian.

In the case of `c1cc(NCCCCN2CCOCC2)c2ccc3c(ccc4c(NCCN5CCOCC5)ccnc43)c2n1`, the growth in the assay on SR leukemia was -7.92% (active); with RPMI-8226 leukemia it was 98.2% (inactive); in the assay on OVCAR-8 ovarian it was 79.2% (inactive); with OVCAR-5 ovarian, 111% (inactive); in the assay on OVCAR-4 ovarian it was 91.5% (inactive); in the assay on SK-OV-3 ovarian, 101% (inactive). In addition, the growth is 65.6% (inactive) in the assay with IGROV1 ovarian, 105% (inactive) with OVCAR-3 ovarian, 88.6% (inactive) in the assay with HS 578T breast and 88.1% (inactive) with NCI/ADR-RES ovarian.

Turning to `N#CC(Cc1cccc2ccccc12)c1cc2ccccc2[nH]1` (stereo not given), the growth in the assay on SR leukemia was 99.2% (inactive); in the assay on RPMI-8226 leukemia it was 72.3% (inactive); in the assay on OVCAR-8 ovarian, 87.7% (inactive); in the assay with OVCAR-5 ovarian, 89% (inactive); in the assay with OVCAR-4 ovarian, 95.1% (inactive); with SK-OV-3 ovarian it was 84.1% (inactive). For the same molecule, the growth is 86.4% (inactive) in the assay on IGROV1 ovarian, 89.7% (inactive) with OVCAR-3 ovarian, 89.7% (inactive) with HS 578T breast and 87.2% (inactive) in the assay on NCI/ADR-RES ovarian.

Regarding `COc1ccc(-c2csc(NC(=O)CN3CCN(CCO)CC3)n2)cc1NS(=O)(=O)c1cccc2c(N(C)C)cccc12`, the growth in the assay with SR leukemia is -6.12% (active); in the assay on RPMI-8226 leukemia, 36% (inactive); in the assay with OVCAR-8 ovarian, 84.1% (inactive); in the assay with OVCAR-5 ovarian, 97% (inactive); with OVCAR-4 ovarian, 68.2% (inactive); in the assay with SK-OV-3 ovarian it was 90.7% (inactive). In addition, the growth is 77.3% (inactive) in the assay with IGROV1 ovarian, 79.5% (inactive) in the assay with OVCAR-3 ovarian, 65.7% (inactive) with HS 578T breast and 93.3% (inactive) with NCI/ADR-RES ovarian.

Turning to `CC12CCC(C(=O)CC1=O)C2(C)C` (stereo not given), the growth in the assay with SR leukemia was 122% (inactive) and 93% (inactive); in the assay with RPMI-8226 leukemia, 101% (inactive) and 94.2% (inactive); in the assay with OVCAR-8 ovarian it was 103% (inactive) and 99.5% (inactive); with OVCAR-5 ovarian, 101% (inactive) and 106% (inactive); in the assay with OVCAR-4 ovarian it was 101% (inactive); with SK-OV-3 ovarian, 104% (inactive) and 105% (inactive). Also, the growth in the assay with IGROV1 ovarian is 110% (inactive) and 104% (inactive); in the assay with OVCAR-3 ovarian, 105% (inactive) and 106% (inactive); in the assay on HS 578T breast, 108% (inactive) and 120% (inactive); in the assay on NCI/ADR-RES ovarian, 111% (inactive) and 103% (inactive).
